Data taken from PubChem BioAssay AID1159580 (chemical genetic matrix, 2015).
Where “and” joins values, the source holds several entries; their conditions need not be identical. Equal values may be shown once. In all, about 5,500 compounds went through this assay and about 2,000 (36%) were called active. Another 18% or so got no clear call; they are omitted. No stated cut-off is given here; in the data, active means normalized growth mostly below about 0.91 (no sharp cut-off); inconclusive means no clear call, values can overlap the other calls; inactive means mostly above about 0.92. Some of the results follow.

Assay: chemical genetic growth profiling, strain panel (AID 1159580);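 further: tested at 20 µM; growth read once vehicle control cultures reached saturation at 30 °C; 1 = growth at the plate median or of vehicle wells; lower values mean less growth of the strain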
Conditions: S. cerevisiae deletion strains, growth OD

Measured: normalized growth

COc1ccc2c(=O)c(-c3cc4c(cc3OC)OCO4)coc2c1
inactive: locus YAL021C, strain ccr4, hits give low values 1 | locus YAL026C, strain drs2, hits give low values 1.01 | locus YAL030W, strain snc1, hits give low values 1 | locus YBL061C, strain skt5, hits give low values 1.01 | locus YBR009C, strain hhf1, hits give low values 1 | locus YBR021W, strain FUR4, hits give low values 0.907 | locus YBR023C, strain chs3, hits give low values 1.01 | locus YBR171W, strain sec66, hits give low values 1.01 | locus YBR229C, strain ROT2, hits give low values 1 | locus YBR231C, strain swc5, hits give low values 1.01 | locus YBR279W, strain paf1, hits give low values 1.02 | locus YCL011C, strain gbp2, hits give low values 1.01 | locus YCL016C, strain dcc1, hits give low values 1.01 | locus YCL029C, strain bik1, hits give low values 1 | locus YCL061C, strain MRC1, hits give low values 1.01 | locus YCL069W, strain vba3, hits give low values 1 | locus YCR088W, strain abp1, hits give low values 1.01 | locus YDL005C, strain med2, hits give low values 1.01 | locus YDL035C, strain GPR1, hits give low values 1 | locus YDL040C, strain nat1, hits give low values 1.01 | locus YDL074C, strain BRE1, hits give low values 1.04 | locus YDL101C, strain DUN1, hits give low values 1.05 | locus YDL185W, strain tfp1, hits give low values 1.02 | locus YDL192W, strain arf1, hits give low values 1.01 | locus YDR001C, strain nth1, hits give low values 1.01 | locus YDR069C, strain doa4, hits give low values 1.02 | locus YDR101C, strain arx1, hits give low values 0.997 | locus YDR137W, strain rgp1, hits give low values 0.971 | locus YDR159W, strain sac3, hits give low values 1.03 | locus YDR162C, strain NBP2, hits give low values 1.03 | locus YDR195W, strain ref2 1.03 | locus YDR297W, strain sur2, hits give low values 1.01 | locus YDR318W, strain mcm21, hits give low values 1 | locus YDR334W, strain swr1, hits give low values 1.03 | locus YDR335W, strain msn5, hits give low values 1.01 | locus YDR388W, hits give low values 0.997 | locus YDR392W, strain spt3, hits give low values 1.02 | locus YDR502C, strain sam2, hits give low values 1.02 | locus YEL003W, strain gim4, hits give low values 1.01 | locus YEL037C, strain rad23, hits give low values 1.01 | locus YEL061C, strain CIN8 (second series), hits give low values 1.01 | locus YER015W, strain faa2, hits give low values 1.01 | locus YER016W, strain bim1, hits give low values 1.01 | locus YER110C, hits give low values 1.01 | locus YER111C, strain swi4, hits give low values 1.01 | locus YER155C, strain BEM2 (second series), hits give low values 1 | locus YER155C, strain BEM2, hits give low values 1 | locus YER167W, strain BCK2, hits give low values 1.02 | locus YFR010W, strain ubp6, hits give low values 1.02 | locus YGL078C, strain dbp3, hits give low values 1 | locus YGL086W, strain mad1, hits give low values 0.993 | locus YGL167C, strain pmr1, hits give low values 1.01 | locus YGL173C, strain kem1, hits give low values 1 | locus YGL227W, strain vid30, hits give low values 1.01 | locus YGL240W, strain doc1, hits give low values 1 | locus YGL248W, strain PDE1, hits give low values 1.02 | locus YGL253W, strain hxk2, hits give low values 1.01 | locus YGR135W, strain pre9, hits give low values 1 | locus YGR252W, strain gcn5, hits give low values 0.907 | locus YHR013C, strain ard1, hits give low values 1.03 | locus YHR027C, strain rpn1, hits give low values 1.02 | locus YHR030C, strain SLT2, hits give low values 0.98 | locus YHR079C, strain IRE1 (second series), hits give low values 1.03 | locus YHR079C, strain IRE1, hits give low values 0.982 | locus YHR094C, strain hxt1, hits give low values 1.02 | locus YHR129C, strain ARP1, hits give low values 1.03 | locus YHR142W, strain chs7, hits give low values 0.987 | locus YHR200W, strain rpn10, hits give low values 1.03 | locus YIL066C, strain RNR3, hits give low values 1.02 | locus YIL073C, strain SPO22, hits give low values 1.07 | locus YIL125W, strain kgd1, hits give low values 1 | locus YIR030C, strain dcg1, hits give low values 1.02 | locus YJL092W, strain hpr5, hits give low values 1.02 | locus YJL095W, strain BCK1 (second series), hits give low values 1.01 | locus YJL095W, strain BCK1, hits give low values 1.01 and 0.987 | locus YJL115W, strain asf1, hits give low values 1.02 | locus YJL129C, strain trk1, hits give low values 0.996 | locus YJL134W, strain LCB3, hits give low values 1.02 | locus YJL154C, strain vps35, hits give low values 1 | locus YJL164C, strain tpk1, hits give low values 1.02 | locus YJL166W, strain qcr8, hits give low values 1 | locus YJL168C, strain set2, hits give low values 1.02 | locus YJL187C, strain SWE1 (second series), hits give low values 1.03 | locus YJL187C, strain SWE1, hits give low values 1 | locus YJR066W, strain TOR1, hits give low values 0.927 | locus YKL009W, strain mrt4, hits give low values 0.952 | locus YKL068W, hits give low values 1.03 | locus YKL085W, strain MDH1 (second series), hits give low values 1.02 | locus YKL085W, strain MDH1, hits give low values 1.02 | locus YKL160W, strain elf1, hits give low values 1.01 | locus YKL190W, strain CNB1, hits give low values 1.04 | locus YKR001C, strain vps1, hits give low values 1.01 | locus YKR026C, strain gcn3, hits give low values 1.01 | locus YKR091W, strain srl3, hits give low values 1.01 | locus YLL001W, strain dnm1, hits give low values 1.01 | locus YLL026W, hits give low values 1.01 | locus YLL041C, strain sdh2, hits give low values 1.01 | locus YLR027C, strain aat2, hits give low values 1 | locus YLR039C, strain RIC1, hits give low values 1.13 | locus YLR058C, strain SHM2, hits give low values 1.02 | locus YLR102C, strain apc9, hits give low values 1.01 | locus YLR113W, strain HOG1, hits give low values 1.01 | locus YLR221C, strain rsa3, hits give low values 1 | locus YLR258W, strain gsy2, hits give low values 1 | locus YLR262C, strain YPT6 (second series), hits give low values 1.01 | locus YLR262C, strain YPT6, hits give low values 1.06 | locus YLR268W, strain sec22, hits give low values 0.972 | locus YLR320W, strain mms22, hits give low values 1.02 | locus YLR330W, strain CHS5, hits give low values 1.02 | locus YLR342W, strain FKS1 (second series), hits give low values 0.997 | locus YLR342W, strain FKS1, hits give low values 1.01 | locus YLR357W, strain rsc2, hits give low values 1.1 | locus YLR370C, strain arc18, hits give low values 1.01 | locus YLR371W, strain rom2, hits give low values 1.04 | locus YLR384C, strain iki3, hits give low values 0.998 | locus YLR418C, strain cdc73, hits give low values 1.05 | locus YML016C, strain PPZ1, hits give low values 1.02 | locus YML032C, strain rad52, hits give low values 0.98 | locus YML120C, strain ndi1, hits give low values 1.02 | locus YML124C, strain tub3, hits give low values 1.03 | locus YMR058W, strain fet3, hits give low values 1.02 | locus YMR078C, strain ctf18, hits give low values 1.02 | locus YMR125W, strain sto1, hits give low values 1.04 | locus YMR129W, hits give low values 1.01 | locus YMR205C, strain PFK2, hits give low values 1.01 | locus YMR223W, strain ubp8, hits give low values 1.01 | locus YMR231W, strain pep5, hits give low values 1.01 | locus YMR307W, strain GAS1, hits give low values 0.979 | locus YNL067W, strain RPL9B, hits give low values 1.03 | locus YNL071W, strain lat1, hits give low values 1 | locus YNL153C, strain GIM3, hits give low values 1.04 | locus YNL183C, strain NPR1, hits give low values 0.944 | locus YNL209W, strain ssb2, hits give low values 1.01 | locus YNL233W, strain BNI4, hits give low values 1.03 | locus YNL248C, strain rpa49, hits give low values 1.02 | locus YNL250W, strain rad50, hits give low values 1.06 | locus YNL271C, strain bni1, hits give low values 1.02 | locus YNL298W, strain CLA4, hits give low values 0.969 | locus YNL307C, strain MCK1, hits give low values 0.97 | locus YNL322C, strain KRE1 (second series), hits give low values 1.01 | locus YNL322C, strain KRE1, hits give low values 1.02 | locus YNR049C, strain mso1, hits give low values 1.01 | locus YNR052C, strain pop2, hits give low values 1.02 | locus YOL012C, strain htz1 1.12 | locus YOL147C, strain pex11, hits give low values 1 | locus YOR001W, strain rrp6, hits give low values 1 | locus YOR061W, strain CKA2, hits give low values 1.02 | locus YOR069W, strain VPS5, hits give low values 1.02 | locus YOR070C, strain gyp1, hits give low values 1 | locus YOR080W, strain dia2, hits give low values 1.01 | locus YOR083W, strain WHI5, hits give low values 0.999 | locus YOR106W, strain vam3, hits give low values 1 | locus YOR136W, strain idh2, hits give low values 1.01 | locus YOR144C, strain elg1, hits give low values 1.04 | locus YOR184W, strain ser1, hits give low values 0.957 | locus YOR231W, strain MKK1, hits give low values 0.993 | locus YOR265W, strain rbl2, hits give low values 1.01 | locus YOR270C, strain vph1, hits give low values 1.04 | locus YOR290C, strain snf2, hits give low values 1.02 | locus YOR316C, strain cot1, hits give low values 1.02 | locus YPL051W, strain arl3, hits give low values 1 | locus YPL078C, strain atp4, hits give low values 1.01 | locus YPL106C, strain sse1, hits give low values 0.996 | locus YPL240C, strain hsp82, hits give low values 0.995 | locus YPL241C, strain CIN2, hits give low values 1.04 | locus YPL256C, strain CLN2, hits give low values 0.963 | locus YPR119W, strain clb2, hits give low values 1.02 | locus YPR141C, strain kar3, hits give low values 1.03 | locus YPR163C, strain tif3, hits give low values 0.992 | locus YPR167C, strain met16, hits give low values 1.02 | strain wtn01, hits give low values 1.01
